Screening results from PubChem.
Sampled rows, rich in hits. Any-hit rate of the full collection: about 3.5%.
GPR151 ag – activates the human receptor GPR151 | activation, % at 11.2 µM | PathHunter beta-arrestin GPR151 cells, luminescence | 650,000 compounds, 1% hits | Q8TDV0; in the data active = activation above about 4.9%;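 also: 0% = median of compound wells and 100% = cells with positive control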
MITF primary – inhibitors of human MITF. O75030. 650,000 compounds, 0.91% hits. AlphaScreen MITF homodimerization, bead proximity signal. inhibition, % at 2.6 µM; in the data active = inhibition above about 50%;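 also: 0% = vehicle wells with protein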
FBW7 activator – human FBW7 E3 ligase activation, primary screen; 650,000 compounds, 0.13% hits; AlphaScreen FBW7–phospho-cyclin E peptide binding, activator screen; normalized activity (activation), % at 26.1 µM; AID 1259310; Q969H0; in the data active = normalized activity above about 1.9%;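 also: purified mutant Fbw7 with reduced substrate affinity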
Target sequence (Q969H0 whole entry, looked up): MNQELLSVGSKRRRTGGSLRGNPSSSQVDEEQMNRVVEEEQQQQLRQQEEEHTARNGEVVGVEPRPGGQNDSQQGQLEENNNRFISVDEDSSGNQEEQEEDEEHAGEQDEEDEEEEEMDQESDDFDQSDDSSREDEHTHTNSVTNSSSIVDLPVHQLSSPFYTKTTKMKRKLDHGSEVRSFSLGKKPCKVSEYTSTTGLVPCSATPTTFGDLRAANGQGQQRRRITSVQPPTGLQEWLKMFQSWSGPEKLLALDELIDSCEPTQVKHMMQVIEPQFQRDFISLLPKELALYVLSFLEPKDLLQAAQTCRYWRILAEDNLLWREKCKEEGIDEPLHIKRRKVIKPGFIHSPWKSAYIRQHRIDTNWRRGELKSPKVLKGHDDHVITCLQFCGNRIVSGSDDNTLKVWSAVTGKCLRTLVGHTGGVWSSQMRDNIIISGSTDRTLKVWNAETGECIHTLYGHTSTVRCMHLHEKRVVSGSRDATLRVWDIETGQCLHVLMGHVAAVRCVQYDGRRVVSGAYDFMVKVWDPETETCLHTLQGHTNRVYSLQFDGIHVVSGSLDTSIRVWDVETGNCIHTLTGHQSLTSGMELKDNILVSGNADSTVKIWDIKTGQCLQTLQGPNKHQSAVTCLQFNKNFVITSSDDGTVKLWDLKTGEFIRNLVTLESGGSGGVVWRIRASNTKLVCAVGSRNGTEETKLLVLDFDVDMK
TEAD-YAP block – TEAD-YAP interaction inhibition; HEK-TIYL cells, TEAD-Gal4/YAP UAS-luciferase luminescence; inhibition, % at 9.12 µM; 640,000 compounds, 1.4% hits; in the data active = inhibition above about 32%;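 also: 0% = median of test compound wells and 100% = reference inhibitor wells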
MITF confirm – human MITF inhibition, confirmation. shares compounds with MITF primary. AlphaScreen MITF homodimerization, biotin/His-MITF beads. inhibition, % at 2.6 µM. 4,700 compounds, 16% hits. AID 1259372;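 active = inhibition above a cutoff derived from the DMSO control wells, cut at about 28% in these data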;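 also: 0% = MITF dimer wells with DMSO only; inhibitors lower the bead chemiluminescence by keeping MITF from dimerizing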
AlphaScreen DR – optically interferes with AlphaScreen signal in dose response | shares compounds with MITF primary | AlphaScreen optical interference counterscreen, cell-free | IC50, µM | 480 compounds, 6% hits | AID 1259373; call rule not given here
AS interf ctr – counter-screen: compounds optically interfering with AlphaScreen; shares compounds with MITF primary; LysRS AlphaScreen counterscreen, signal interference, triplicate; inhibition, % at 2.6 µM; 4,700 compounds, 7.6% hits; AID 1259376;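 active = inhibition above a cutoff derived from the DMSO control wells, cut at about 30% in these data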
An asterisk follows results filed as active.

Results for Cc1cc(Cl)cc(Br)c1OCCNCCN(C)C ?
GPR151 ag: 0.1; MITF primary: 53.2*; FBW7 activator: 0.0; TEAD-YAP block: 6.2; MITF confirm: 1.0; AS interf ctr: 18.2

How did CC(C)c1nc2ccc(-c3cnn(-c4cccc(CN5CCOCC5)c4)c3)cc2c(=O)[nH]1 do in these assays?
GPR151 ag: 0.9; MITF primary: -7.6; FBW7 activator: -0.3; TEAD-YAP block: 14.1

What do the screens show for `N=C1SCC(=O)N1c1ncc(Cc2ccccc2)s1`?
GPR151 ag: -1.5; MITF primary: 59.4*; FBW7 activator: -0.5; TEAD-YAP block: 4.2; MITF confirm: 10.4; AS interf ctr: 42.6*

How did COc1ccc(C(=O)/C=C\Nc2ccc(C)cc2)cc1 do in these assays?
GPR151 ag: 2.1; MITF primary: -11.6; FBW7 activator: 0.2; TEAD-YAP block: -16.0

Results for COCCCNCCCCOc1ccc(OCc2ccccc2)cc1 ?
GPR151 ag: 0.4; MITF primary: 52.9*; FBW7 activator: -0.1; TEAD-YAP block: -26.5; MITF confirm: 3.4; AS interf ctr: 23.1

Results for Cc1cc(C)cc(-n2c(SCC(=O)Nc3nccs3)nnc2-c2cccnc2)c1 ?
GPR151 ag: 0.7; MITF primary: 57.5*; FBW7 activator: -0.1; TEAD-YAP block: -13.3; MITF confirm: 2.3; AS interf ctr: 14.7

What do the screens show for `COc1cc(/C=C/C(=O)Nc2nnc(C(F)(F)F)s2)cc(OC)c1OC`?
GPR151 ag: -1.1; MITF primary: 52.2*; FBW7 activator: 0.0; TEAD-YAP block: 10.4; MITF confirm: 4.6; AS interf ctr: 13.2

What do the screens show for `CC(C)CC1NC(=O)N(CC(=O)Nc2ccc(F)c(F)c2)C1=O` (stereo not drawn)?
GPR151 ag: 0.5; MITF primary: 0.4; FBW7 activator: 0.1; TEAD-YAP block: -5.1

Results for O=C(CSc1nc2ccccc2c(=O)n1NC(=O)Cc1ccccc1)NCC1CCCO1 (stereo not drawn) ?
GPR151 ag: 0.3; MITF primary: 2.8; FBW7 activator: 0.0; TEAD-YAP block: -0.6

How did COc1ccc(S(=O)(=O)N2CCCCC2C(=O)O)cc1 (stereo not drawn) do in these assays?
GPR151 ag: 0.0; MITF primary: 68.3*; FBW7 activator: 0.0; TEAD-YAP block: 7.8; MITF confirm: 10.5; AS interf ctr: 14.9

Results for COc1ccc(CN2CCN(C(=O)c3cccnc3)CC2)cc1Br ?
GPR151 ag: -0.3; MITF primary: 59.5*; FBW7 activator: -0.1; TEAD-YAP block: 9.2; MITF confirm: -6.2; AS interf ctr: -8.7

What do the screens show for `CCOC(=O)N1CCN(c2cc(Nc3ccc(OC)cc3)c3c4c(onc24)-c2ccccc2C3=O)CC1`?
GPR151 ag: -0.3; MITF primary: -5.8; FBW7 activator: -0.4; TEAD-YAP block: -0.1

What do the screens show for `COc1cccc(CN2CCN(CC3CC=CCC3)CC2)c1OC` (stereo not drawn)?
GPR151 ag: -0.8; MITF primary: 80.8*; FBW7 activator: -0.3; TEAD-YAP block: 7.3; MITF confirm: 12.4; AS interf ctr: 19.1

Results for COCCOC(=O)c1[nH]c2c(c1C)C(=O)CC(c1ccc(N(C)C)cc1)C2 (stereo not drawn) ?
GPR151 ag: 1.0; MITF primary: -0.2; FBW7 activator: 0.3; TEAD-YAP block: -7.1

What do the screens show for `O=C(CCN1C(=O)C2C3C=CC(C3)C2C1=O)Nc1ccc(Br)cc1` (stereo not drawn)?
GPR151 ag: -0.5; MITF primary: -6.1; FBW7 activator: 0.0; TEAD-YAP block: -9.8

How did Cc1ccccc1C1(CC(=O)N2CCNC(=O)C2)CC(=O)N(Cc2ccncc2)C1=O (stereo not drawn) do in these assays?
GPR151 ag: 1.9; MITF primary: -6.6; FBW7 activator: -0.1; TEAD-YAP block: 12.5

How did CCOc1ccccc1CN1CCNC(=O)C1CC(=O)N1CCOCC1 (stereo not drawn) do in these assays?
GPR151 ag: 1.8; MITF primary: 14.6; FBW7 activator: 0.2; TEAD-YAP block: -3.6

Results for Cc1cc(C)c2nc(/N=C/c3cc([N+](=O)[O-])cc([N+](=O)[O-])c3O)sc2c1 ?
GPR151 ag: 0.1; MITF primary: -9.1; FBW7 activator: 0.1; TEAD-YAP block: -10.4

What do the screens show for `CCN1CCN(CCOc2ccc(F)cc2)CC1`?
GPR151 ag: 2.6; MITF primary: 80.7*; FBW7 activator: -0.2; TEAD-YAP block: 8.8; MITF confirm: 10.1; AS interf ctr: 17.7

Results for COc1ccc(CN2CCN(C(=O)c3cccc(F)c3)CC2)cc1Br ?
GPR151 ag: -1.2; MITF primary: 58.9*; FBW7 activator: -0.1; TEAD-YAP block: 3.2; MITF confirm: 14.9; AS interf ctr: 15.3

How did Cn1c(SCC(=O)Nc2ccc3nc(SCC(=O)Nc4ccccc4F)sc3c2)nnc1-c1ccc(Cl)cc1Cl do in these assays?
GPR151 ag: -1.5; MITF primary: 8.4; FBW7 activator: 0.7; TEAD-YAP block: -2.4

Results for CCOC(=O)C1=C(C)NC(=O)NC1c1cc(Br)c(OCc2ccccc2)c(OC)c1 (stereo not drawn) ?
GPR151 ag: 1.2; MITF primary: 22.1; FBW7 activator: 0.4; TEAD-YAP block: -4.5

What do the screens show for `COCCNC(=O)[C@@H]1C[C@H](NCc2ccc(C(C)C)cc2)CN1Cc1ccccc1Cl`?
GPR151 ag: 1.4; MITF primary: 7.2; FBW7 activator: 0.7; TEAD-YAP block: -10.0

How did CCOC(=O)c1cnc2c(-c3ccccc3)c(CC)[nH]n2c1=O do in these assays?
GPR151 ag: -0.5; MITF primary: 5.8; FBW7 activator: 0.0; TEAD-YAP block: 11.3

How did CCc1ccc(CN2CCN(C3CCCCCC3)CC2)cc1 do in these assays?
GPR151 ag: -1.1; MITF primary: 79.4*; FBW7 activator: -0.2; TEAD-YAP block: -13.0; MITF confirm: 2.1; AS interf ctr: -2.5

What do the screens show for `COCCNCC(=O)Nc1ccc(N2CCCCC2)cc1`?
GPR151 ag: 0.3; MITF primary: 60.9*; FBW7 activator: 0.0; TEAD-YAP block: 3.4; MITF confirm: -13.6; AS interf ctr: -5.2

What do the screens show for `COC(=O)CN1CCN(Cc2nc3ccccc3[nH]2)CC1`?
GPR151 ag: -1.4; MITF primary: 51.8*; FBW7 activator: -0.5; TEAD-YAP block: -10.6; MITF confirm: 6.5; AS interf ctr: 13.8

What do the screens show for `CC(=O)c1cccc(NC(=O)C(C)N2C(=O)C3C4C=CC(C5CC45)C3C2=O)c1` (stereo not drawn)?
GPR151 ag: 0.4; MITF primary: 12.3; FBW7 activator: -0.1; TEAD-YAP block: 7.4

How did O=[N+]([O-])c1cccc(CN2CCN(S(=O)(=O)c3ccc4ccccc4c3)CC2)c1 do in these assays?
GPR151 ag: -0.3; MITF primary: 61.6*; FBW7 activator: -0.3; TEAD-YAP block: -2.0; MITF confirm: 14.3; AS interf ctr: 24.3

Results for COC(=O)c1ccc(-c2csc(NC(=O)c3ccccc3NS(=O)(=O)c3ccc(C)cc3)n2)cc1 ?
GPR151 ag: -0.3; MITF primary: 17.4; FBW7 activator: 0.0; TEAD-YAP block: 8.2
